# Source: publication PMC7862700, “An all-to-all approach to the identification of sequence-specific readers for epigenetic DNA modifications on cytosine”
# Columns and labels:
# Assay in all cases: DAPPL (digital affinity profiling via proximity ligation, sequencing); 10 mM Tris-HCl pH 7.5, 50 mM NaCl, 1 mM DTT, 4% glycerol, room temperature, 30 min; GST-TFs on glutathione beads, 16-mer random dsDNA library, 0.1% formaldehyde crosslink after washing; high values mean tight binding
# FLI1 = target: T1, FLI1 (Homo sapiens, UniProt Q01543 1-452); conditions: protein: recombinant; tags: N-terminal GST; dsDNA, one strand shown
# T1 sequence: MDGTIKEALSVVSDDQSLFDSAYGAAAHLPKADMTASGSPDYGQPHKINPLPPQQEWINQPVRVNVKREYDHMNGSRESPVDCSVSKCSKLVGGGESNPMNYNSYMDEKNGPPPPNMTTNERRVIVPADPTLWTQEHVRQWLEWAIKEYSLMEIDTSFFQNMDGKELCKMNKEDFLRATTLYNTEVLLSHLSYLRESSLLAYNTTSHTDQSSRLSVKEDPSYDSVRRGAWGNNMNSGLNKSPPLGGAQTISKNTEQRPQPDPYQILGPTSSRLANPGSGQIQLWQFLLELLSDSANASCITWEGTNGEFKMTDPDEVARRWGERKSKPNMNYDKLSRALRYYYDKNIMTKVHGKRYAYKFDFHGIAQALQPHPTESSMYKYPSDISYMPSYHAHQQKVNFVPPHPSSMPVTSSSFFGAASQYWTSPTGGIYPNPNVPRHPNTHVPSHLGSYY
# Procedure, shortened: (§1)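 GST fusions of human transcription factors were expressed in yeast and captured with glutathione beads. Once given DNA barcodes and pooled alongside a tag-only sample, they were incubated for 30 min at room temperature with 200 nmole of a random double-stranded 16-mer DNA library in Tris/NaCl/DTT/glycerol buffer, then washed, crosslinked (0.1% formaldehyde), proximity-ligated, PCR-amplified and sequenced on an Illumina NextSeq500. The binding signal of each hexamer is its read frequency for a factor divided by its frequency for the tag-only sample.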
# ELK1 = target: T2, ELK1 (Homo sapiens, UniProt P19419 1-428); conditions: protein: recombinant; tags: N-terminal GST; dsDNA, one strand shown
# T2 sequence: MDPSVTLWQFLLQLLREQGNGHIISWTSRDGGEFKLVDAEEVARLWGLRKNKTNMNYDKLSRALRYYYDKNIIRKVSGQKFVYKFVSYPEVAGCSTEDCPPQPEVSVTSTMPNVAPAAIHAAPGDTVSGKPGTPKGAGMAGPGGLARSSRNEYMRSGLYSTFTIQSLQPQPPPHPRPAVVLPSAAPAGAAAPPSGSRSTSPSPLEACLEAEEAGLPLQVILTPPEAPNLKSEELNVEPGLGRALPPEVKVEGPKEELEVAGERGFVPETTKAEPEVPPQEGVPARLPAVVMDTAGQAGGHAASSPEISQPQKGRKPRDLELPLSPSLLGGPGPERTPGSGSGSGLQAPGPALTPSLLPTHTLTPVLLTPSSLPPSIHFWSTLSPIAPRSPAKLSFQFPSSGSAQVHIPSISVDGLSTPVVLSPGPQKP
# Procedure, shortened: as §1
# GABPA = target: T3, GABPA (Homo sapiens, UniProt Q06546 1-454); conditions: protein: recombinant; tags: N-terminal GST; dsDNA, one strand shown
# T3 sequence: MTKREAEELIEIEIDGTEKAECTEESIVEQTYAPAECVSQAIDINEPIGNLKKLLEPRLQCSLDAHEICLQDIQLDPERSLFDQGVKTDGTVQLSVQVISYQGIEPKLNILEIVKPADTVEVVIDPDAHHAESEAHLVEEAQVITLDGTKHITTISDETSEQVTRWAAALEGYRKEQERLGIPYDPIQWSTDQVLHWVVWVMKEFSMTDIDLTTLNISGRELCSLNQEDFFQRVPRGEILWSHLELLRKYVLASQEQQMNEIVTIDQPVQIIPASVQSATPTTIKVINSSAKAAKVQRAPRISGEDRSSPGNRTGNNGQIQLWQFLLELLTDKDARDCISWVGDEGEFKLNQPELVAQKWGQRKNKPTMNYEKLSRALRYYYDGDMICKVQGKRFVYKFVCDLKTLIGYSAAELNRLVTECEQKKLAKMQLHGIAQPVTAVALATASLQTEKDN
# Procedure, shortened: as §1
# ERG = target: T4, ERG (Homo sapiens, UniProt P11308 1-479); conditions: protein: recombinant; tags: N-terminal GST; dsDNA, one strand shown
# T4 sequence: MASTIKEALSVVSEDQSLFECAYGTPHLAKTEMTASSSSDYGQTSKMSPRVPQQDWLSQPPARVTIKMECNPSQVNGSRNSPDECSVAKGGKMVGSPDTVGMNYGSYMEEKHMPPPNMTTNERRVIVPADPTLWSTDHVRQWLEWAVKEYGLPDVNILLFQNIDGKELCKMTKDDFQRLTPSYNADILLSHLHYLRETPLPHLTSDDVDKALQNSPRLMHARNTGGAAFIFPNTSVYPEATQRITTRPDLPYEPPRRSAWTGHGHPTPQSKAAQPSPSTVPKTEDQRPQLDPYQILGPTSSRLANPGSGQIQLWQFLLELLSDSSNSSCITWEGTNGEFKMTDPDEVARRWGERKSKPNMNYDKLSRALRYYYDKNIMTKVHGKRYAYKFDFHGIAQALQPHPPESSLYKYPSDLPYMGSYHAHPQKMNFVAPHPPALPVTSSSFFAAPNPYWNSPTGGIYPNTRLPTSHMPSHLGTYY
# Procedure, shortened: as §1
# ELF1 = ELF1 (Homo sapiens, UniProt P32519 1-619); conditions: protein: recombinant; tags: N-terminal GST; dsDNA, one strand shown
# Procedure, shortened: as §1
# EHF = target: T5, EHF (Homo sapiens, UniProt Q9NZC4 1-300); conditions: protein: recombinant; tags: N-terminal GST; dsDNA, one strand shown
# T5 sequence: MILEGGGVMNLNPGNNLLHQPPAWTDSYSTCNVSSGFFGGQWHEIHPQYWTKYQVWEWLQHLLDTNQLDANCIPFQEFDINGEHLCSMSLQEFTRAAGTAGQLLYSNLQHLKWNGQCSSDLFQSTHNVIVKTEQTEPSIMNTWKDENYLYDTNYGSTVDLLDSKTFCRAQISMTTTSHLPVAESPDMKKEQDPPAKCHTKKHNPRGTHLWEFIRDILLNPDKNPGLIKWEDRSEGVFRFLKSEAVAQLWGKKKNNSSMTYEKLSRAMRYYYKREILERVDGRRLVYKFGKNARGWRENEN
# Procedure, shortened: as §1
# SPI1 = SPI1 (Homo sapiens, UniProt P17947 1-270); conditions: protein: recombinant; tags: N-terminal GST; dsDNA, one strand shown
# Procedure, shortened: as §1
# SPIB = SPIB (Homo sapiens, UniProt Q01892 1-262); conditions: protein: recombinant; tags: N-terminal GST; dsDNA, one strand shown
# Procedure, shortened: as §1
# ELK3 = target: T6, ELK3 (Homo sapiens, UniProt P41970 1-407); conditions: protein: recombinant; tags: N-terminal GST; dsDNA, one strand shown
# T6 sequence: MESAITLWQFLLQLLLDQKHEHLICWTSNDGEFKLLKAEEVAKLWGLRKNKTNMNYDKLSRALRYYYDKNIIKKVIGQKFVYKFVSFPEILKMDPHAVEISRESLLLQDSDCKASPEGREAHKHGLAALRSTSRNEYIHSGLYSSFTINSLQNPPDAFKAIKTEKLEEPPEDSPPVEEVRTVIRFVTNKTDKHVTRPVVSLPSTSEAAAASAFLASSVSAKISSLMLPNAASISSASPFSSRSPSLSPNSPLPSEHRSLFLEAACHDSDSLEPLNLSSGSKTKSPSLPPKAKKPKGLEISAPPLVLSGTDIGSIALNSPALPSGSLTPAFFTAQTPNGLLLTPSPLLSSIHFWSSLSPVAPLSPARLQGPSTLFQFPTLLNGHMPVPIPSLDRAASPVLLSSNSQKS
# Procedure, shortened: as §1
# FEV = target: T7, FEV (Homo sapiens, UniProt Q99581 1-238); conditions: protein: recombinant; tags: N-terminal GST; dsDNA, one strand shown
# T7 sequence: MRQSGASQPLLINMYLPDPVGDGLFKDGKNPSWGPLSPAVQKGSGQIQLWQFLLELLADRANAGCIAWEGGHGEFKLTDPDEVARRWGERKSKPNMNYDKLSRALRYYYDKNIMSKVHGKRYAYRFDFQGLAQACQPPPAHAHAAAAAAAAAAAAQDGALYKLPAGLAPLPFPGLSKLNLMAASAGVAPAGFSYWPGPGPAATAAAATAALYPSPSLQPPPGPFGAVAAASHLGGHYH
# Procedure, shortened: as §1
# ETV5 = ETV5 (Homo sapiens, UniProt P41161 1-510); conditions: protein: recombinant; tags: N-terminal GST; dsDNA, one strand shown
# Procedure, shortened: as §1
# HSF1 = HSF1 (Homo sapiens, UniProt Q00613 1-529); conditions: protein: recombinant; tags: N-terminal GST; chain copies: 3; dsDNA, one strand shown
# Procedure, shortened: as §1
# SPIC = target: T8, SPIC (Homo sapiens, UniProt Q8N5J4 1-248); conditions: protein: recombinant; tags: N-terminal GST; dsDNA, one strand shown
# T8 sequence: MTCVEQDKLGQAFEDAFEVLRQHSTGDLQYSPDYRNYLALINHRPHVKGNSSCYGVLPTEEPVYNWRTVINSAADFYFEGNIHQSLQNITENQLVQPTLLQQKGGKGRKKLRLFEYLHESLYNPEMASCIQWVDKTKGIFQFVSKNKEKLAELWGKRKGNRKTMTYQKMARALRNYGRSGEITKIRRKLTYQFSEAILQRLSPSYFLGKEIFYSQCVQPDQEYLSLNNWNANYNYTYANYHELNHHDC
# Procedure, shortened: as §1
# ELF4 = ELF4 (Homo sapiens, UniProt Q99607 1-663); conditions: protein: recombinant; tags: N-terminal GST; dsDNA, one strand shown
# Procedure, shortened: as §1
# ELK4 = target: T9, ELK4 (Homo sapiens, UniProt P28324-2 1-405); conditions: protein: recombinant; tags: N-terminal GST; dsDNA, one strand shown
# T9 sequence: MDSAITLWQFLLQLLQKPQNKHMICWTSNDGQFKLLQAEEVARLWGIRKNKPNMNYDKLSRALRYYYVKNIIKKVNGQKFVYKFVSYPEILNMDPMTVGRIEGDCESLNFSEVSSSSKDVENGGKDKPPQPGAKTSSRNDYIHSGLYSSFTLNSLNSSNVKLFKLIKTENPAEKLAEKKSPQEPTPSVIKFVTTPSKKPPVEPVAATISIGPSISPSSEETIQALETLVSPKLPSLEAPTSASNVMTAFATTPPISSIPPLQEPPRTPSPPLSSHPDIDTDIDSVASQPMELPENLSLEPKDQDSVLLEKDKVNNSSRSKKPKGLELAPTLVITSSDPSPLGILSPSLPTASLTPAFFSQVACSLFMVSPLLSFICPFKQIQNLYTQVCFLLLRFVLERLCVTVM
# Procedure, shortened: as §1
# ETV2 = target: T10, ETV2 (Homo sapiens, UniProt O00321 1-342); conditions: protein: recombinant; tags: N-terminal GST; dsDNA, one strand shown
# T10 sequence: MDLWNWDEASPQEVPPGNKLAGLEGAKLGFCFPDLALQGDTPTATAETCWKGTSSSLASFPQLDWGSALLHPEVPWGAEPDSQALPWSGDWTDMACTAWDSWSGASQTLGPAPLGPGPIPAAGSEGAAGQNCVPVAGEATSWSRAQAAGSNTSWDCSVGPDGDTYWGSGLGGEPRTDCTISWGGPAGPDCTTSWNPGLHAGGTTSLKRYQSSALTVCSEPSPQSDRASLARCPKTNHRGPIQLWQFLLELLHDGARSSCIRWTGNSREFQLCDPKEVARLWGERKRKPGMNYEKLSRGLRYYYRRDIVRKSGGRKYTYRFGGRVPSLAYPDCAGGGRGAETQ
# Procedure, shortened: as §1
# ELF3 = target: T11, ELF3 (Homo sapiens, UniProt P78545 1-371); conditions: protein: recombinant; tags: N-terminal GST; dsDNA, one strand shown
# T11 sequence: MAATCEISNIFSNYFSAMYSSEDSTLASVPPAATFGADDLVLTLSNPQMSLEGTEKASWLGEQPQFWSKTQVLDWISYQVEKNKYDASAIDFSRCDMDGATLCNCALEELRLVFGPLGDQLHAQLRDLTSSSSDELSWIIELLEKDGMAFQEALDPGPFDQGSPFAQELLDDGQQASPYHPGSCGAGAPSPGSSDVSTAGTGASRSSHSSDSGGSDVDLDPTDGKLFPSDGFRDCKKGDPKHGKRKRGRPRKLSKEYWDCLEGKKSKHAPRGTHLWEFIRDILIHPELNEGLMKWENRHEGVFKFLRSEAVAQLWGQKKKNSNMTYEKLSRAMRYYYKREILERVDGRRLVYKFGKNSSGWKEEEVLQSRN
# Procedure, shortened: as §1
# CRX = CRX (Homo sapiens, UniProt O43186 1-299); conditions: protein: recombinant; tags: N-terminal GST; dsDNA, one strand shown
# Procedure, shortened: as §1
# ETV1 = ETV1 (Homo sapiens, UniProt P50549 1-477); conditions: protein: recombinant; tags: N-terminal GST; dsDNA, one strand shown
# Procedure, shortened: as §1
# HSF1, sequence (Q00613 whole entry): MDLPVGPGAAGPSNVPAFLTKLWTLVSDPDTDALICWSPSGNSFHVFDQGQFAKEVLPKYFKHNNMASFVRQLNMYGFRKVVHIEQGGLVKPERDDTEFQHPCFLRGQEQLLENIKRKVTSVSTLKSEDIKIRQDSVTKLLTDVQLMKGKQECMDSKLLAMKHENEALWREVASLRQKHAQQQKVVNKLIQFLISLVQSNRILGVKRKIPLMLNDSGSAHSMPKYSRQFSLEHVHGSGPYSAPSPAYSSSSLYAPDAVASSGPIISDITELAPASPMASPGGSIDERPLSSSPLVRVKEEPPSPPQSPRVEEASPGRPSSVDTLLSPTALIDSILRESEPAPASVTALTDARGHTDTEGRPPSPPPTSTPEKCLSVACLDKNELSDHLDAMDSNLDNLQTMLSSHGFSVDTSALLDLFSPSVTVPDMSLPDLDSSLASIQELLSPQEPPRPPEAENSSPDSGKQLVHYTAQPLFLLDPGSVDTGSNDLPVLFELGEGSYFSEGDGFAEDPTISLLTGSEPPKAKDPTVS
# ETV5, sequence (P41161 whole entry): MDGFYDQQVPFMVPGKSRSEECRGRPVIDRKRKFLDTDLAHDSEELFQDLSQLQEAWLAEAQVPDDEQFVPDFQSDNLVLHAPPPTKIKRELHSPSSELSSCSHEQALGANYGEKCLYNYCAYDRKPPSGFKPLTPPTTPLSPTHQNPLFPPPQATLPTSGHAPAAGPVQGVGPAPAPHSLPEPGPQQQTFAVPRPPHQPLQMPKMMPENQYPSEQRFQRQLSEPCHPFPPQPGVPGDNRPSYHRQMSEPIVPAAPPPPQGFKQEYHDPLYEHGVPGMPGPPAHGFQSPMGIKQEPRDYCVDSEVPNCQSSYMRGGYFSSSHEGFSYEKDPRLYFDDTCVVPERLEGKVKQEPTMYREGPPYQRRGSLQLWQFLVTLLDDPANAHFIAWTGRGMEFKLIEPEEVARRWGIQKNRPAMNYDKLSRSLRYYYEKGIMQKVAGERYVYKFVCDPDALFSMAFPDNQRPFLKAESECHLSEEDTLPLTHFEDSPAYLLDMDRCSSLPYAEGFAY
# ETV1, sequence (P50549 whole entry): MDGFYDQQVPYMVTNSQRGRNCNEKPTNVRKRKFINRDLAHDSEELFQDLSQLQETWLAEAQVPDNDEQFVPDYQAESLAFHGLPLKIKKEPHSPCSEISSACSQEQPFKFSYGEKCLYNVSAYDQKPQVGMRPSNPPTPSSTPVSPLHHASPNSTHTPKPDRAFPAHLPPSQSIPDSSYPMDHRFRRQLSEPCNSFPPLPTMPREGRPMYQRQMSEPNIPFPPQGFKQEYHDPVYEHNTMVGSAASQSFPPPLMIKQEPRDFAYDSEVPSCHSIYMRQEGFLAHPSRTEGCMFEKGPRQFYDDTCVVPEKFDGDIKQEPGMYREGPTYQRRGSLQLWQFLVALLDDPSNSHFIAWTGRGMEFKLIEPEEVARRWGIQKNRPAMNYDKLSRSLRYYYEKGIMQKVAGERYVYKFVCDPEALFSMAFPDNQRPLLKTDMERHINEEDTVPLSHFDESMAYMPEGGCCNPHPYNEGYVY
# ELF4, sequence (Q99607 whole entry): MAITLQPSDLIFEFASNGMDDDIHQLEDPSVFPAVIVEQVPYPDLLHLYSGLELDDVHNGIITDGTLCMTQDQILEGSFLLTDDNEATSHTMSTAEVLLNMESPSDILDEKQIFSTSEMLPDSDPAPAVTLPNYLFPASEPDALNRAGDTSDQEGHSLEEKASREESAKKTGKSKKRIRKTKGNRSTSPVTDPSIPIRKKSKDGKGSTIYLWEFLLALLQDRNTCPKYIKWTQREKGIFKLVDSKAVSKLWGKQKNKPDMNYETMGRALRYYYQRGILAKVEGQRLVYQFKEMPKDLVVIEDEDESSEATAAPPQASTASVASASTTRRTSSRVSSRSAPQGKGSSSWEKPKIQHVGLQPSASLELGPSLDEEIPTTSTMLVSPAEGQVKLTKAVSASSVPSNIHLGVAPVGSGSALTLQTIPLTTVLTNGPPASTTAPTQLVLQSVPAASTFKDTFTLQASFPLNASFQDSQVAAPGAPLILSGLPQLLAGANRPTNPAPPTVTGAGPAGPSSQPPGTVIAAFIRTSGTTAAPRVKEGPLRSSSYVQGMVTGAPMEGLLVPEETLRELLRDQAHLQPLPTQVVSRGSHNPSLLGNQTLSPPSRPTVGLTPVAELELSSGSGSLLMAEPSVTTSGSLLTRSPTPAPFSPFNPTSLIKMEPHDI
# SPIB, sequence (Q01892 whole entry): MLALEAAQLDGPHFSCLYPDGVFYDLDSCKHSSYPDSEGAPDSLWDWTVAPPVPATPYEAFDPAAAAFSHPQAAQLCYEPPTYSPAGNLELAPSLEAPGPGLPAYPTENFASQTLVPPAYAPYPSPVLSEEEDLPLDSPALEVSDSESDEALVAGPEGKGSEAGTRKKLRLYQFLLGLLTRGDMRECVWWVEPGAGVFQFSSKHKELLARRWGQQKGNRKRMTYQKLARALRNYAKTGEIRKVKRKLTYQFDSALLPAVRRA
# CRX, sequence (O43186 whole entry): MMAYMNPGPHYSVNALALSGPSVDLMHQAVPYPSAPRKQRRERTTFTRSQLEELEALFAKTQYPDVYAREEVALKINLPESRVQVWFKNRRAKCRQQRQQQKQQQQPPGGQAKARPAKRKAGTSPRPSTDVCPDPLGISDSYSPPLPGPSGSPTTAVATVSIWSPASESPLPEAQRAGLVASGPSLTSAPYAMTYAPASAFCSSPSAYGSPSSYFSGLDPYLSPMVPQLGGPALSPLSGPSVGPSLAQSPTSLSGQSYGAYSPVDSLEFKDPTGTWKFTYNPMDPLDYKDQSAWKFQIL
# ELF1, sequence (P32519 whole entry): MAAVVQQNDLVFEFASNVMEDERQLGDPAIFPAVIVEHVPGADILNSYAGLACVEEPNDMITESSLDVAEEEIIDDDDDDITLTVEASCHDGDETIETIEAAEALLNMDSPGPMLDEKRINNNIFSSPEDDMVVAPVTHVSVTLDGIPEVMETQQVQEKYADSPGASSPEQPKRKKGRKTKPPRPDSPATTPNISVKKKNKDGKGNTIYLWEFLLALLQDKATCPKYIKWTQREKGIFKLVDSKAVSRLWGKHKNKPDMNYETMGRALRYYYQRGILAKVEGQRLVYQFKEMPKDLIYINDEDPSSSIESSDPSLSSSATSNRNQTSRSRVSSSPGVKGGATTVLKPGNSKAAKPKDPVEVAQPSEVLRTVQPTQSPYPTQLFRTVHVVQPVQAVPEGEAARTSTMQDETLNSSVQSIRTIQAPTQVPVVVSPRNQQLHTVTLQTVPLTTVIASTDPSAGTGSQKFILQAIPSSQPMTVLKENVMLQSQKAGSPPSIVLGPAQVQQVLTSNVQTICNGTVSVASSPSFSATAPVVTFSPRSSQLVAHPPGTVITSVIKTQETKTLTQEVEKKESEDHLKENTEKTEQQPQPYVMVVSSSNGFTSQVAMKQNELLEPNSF
sequence,measurement,setting,value
CTGAAT,binding signal,FLI1,"1.23 fold enrichment (6-mer frequency, TF over GST control)"
same,binding signal,ELK1,"1.37 fold enrichment (6-mer frequency, TF over GST control)"
same,binding signal,GABPA,"1.36 fold enrichment (6-mer frequency, TF over GST control)"
same,binding signal,ERG,"1.36 fold enrichment (6-mer frequency, TF over GST control)"
same,binding signal,ELF1,"1.31 fold enrichment (6-mer frequency, TF over GST control)"
same,binding signal,EHF,"1.31 fold enrichment (6-mer frequency, TF over GST control)"
same,binding signal,SPI1,"1.36 fold enrichment (6-mer frequency, TF over GST control)"
same,binding signal,SPIB,"1.26 fold enrichment (6-mer frequency, TF over GST control)"
same,binding signal,ELK3,"1.23 fold enrichment (6-mer frequency, TF over GST control)"
same,binding signal,FEV,"1.32 fold enrichment (6-mer frequency, TF over GST control)"
same,binding signal,ETV5,"1.29 fold enrichment (6-mer frequency, TF over GST control)"
same,binding signal,HSF1,"1.37 fold enrichment (6-mer frequency, TF over GST control)"
same,binding signal,SPIC,"1.29 fold enrichment (6-mer frequency, TF over GST control)"
same,binding signal,ELF4,"1.29 fold enrichment (6-mer frequency, TF over GST control)"
same,binding signal,ELK4,"1.31 fold enrichment (6-mer frequency, TF over GST control)"
same,binding signal,ETV2,"1.5 fold enrichment (6-mer frequency, TF over GST control)"
same,binding signal,ELF3,"1.15 fold enrichment (6-mer frequency, TF over GST control)"
same,binding signal,CRX,"1.34 fold enrichment (6-mer frequency, TF over GST control)"
same,binding signal,ETV1,"1.36 fold enrichment (6-mer frequency, TF over GST control)"
